# Experimental data published in PubChem BioAssay.
# Values without a mark were called inactive. How the calls were made is not given here.
# Target: Pantothenate synthetase (Mycobacterium tuberculosis (strain ATCC 25618 / H37Rv)) (UniProt P9WIL5)
# Experiment: Recombinant Mtb pantothenate synthetase (PanC) inhibitors, coupled enzyme, confirmatory (AID 375);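 further: 0% = full reaction with vehicle and 100% = no enzyme background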
# Details: coupled enzyme assay; at 10 µM, active compounds read high
# Sequence of Pantothenate synthetase (Mycobacterium tuberculosis (strain ATCC 25618 / H37Rv)) (P9WIL5 whole entry, looked up): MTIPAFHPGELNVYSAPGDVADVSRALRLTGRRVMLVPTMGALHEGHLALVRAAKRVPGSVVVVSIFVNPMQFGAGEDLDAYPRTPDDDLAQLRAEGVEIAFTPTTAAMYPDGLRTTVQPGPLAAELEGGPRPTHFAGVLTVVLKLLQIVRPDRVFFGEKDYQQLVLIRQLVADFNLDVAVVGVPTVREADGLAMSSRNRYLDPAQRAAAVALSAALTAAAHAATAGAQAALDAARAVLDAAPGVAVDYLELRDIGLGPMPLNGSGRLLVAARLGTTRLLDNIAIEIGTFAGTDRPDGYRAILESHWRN
row,SMILES,inhibition [%]
1,CC(=O)OCC1=C(C(=O)O)N2C(=O)[C@@H](NC(=O)Cc3cccs3)[C@H]2SC1,0
2,CCOC(=O)N1CCC(NC(=O)CCc2c(C)nc3c(c(C)nn3C(C)(C)C)c2C)CC1,7
3,CN1CCN(C(c2cccc(C(F)(F)F)c2)c2nnnn2C(C)(C)C)CC1 (centres undefined),1
4,COc1ccc(-n2c(SCC(=O)N3CCCCC3C)nnc2-c2cccnc2)cc1 (centres undefined),0
5,CCOC(=O)C1CCN(C(=O)C2(NC(=O)Nc3ccccc3Cl)CCCCC2)CC1,0
6,COc1ccc(C)cc1NC(=O)CN1CCN(S(=O)(=O)c2ccc(Cl)cc2)CC1,0
7,COc1ccccc1N1C(=O)c2ccccc2NC1c1ccncc1 (centres undefined),3
8,O=C(Nc1ccc(CN2CCCCC2)cc1)c1ccc2c(c1)OCO2,3
9,C=CCN1C(=O)CS/C1=C(\C#N)S(=O)(=O)c1ccc(C)cc1,0
10,Cc1ccccc1NC(=O)c1ccccc1,10
11,FC(F)(F)c1cccc(N2CCN(Cc3cccnc3)CC2)c1,4
12,O=c1oc2ccccc2c(O)c1CN1CCCCC1,0
13,Nc1ncnc2nc(Sc3ccc(Cl)cc3)[nH]c12,0
14,CC(C)CNS(=O)(=O)c1ccc(CCC(=O)N2CCOCC2)cc1,0
15,COc1ccccc1NC(=O)C(C)NS(=O)(=O)c1ccc(F)cc1 (centres undefined),0
16,CC1(C)CC(=O)C(C=NCCc2ccc(S(N)(=O)=O)cc2)=C(O)C1,0
17,COc1ccc(OC)c(C2C(C#N)=C(N)Oc3cc(C)[nH]c(=O)c32)c1 (centres undefined),0
18,COc1ccc(-c2cc(C(=O)Nc3ccc(C)cc3)no2)cc1,0
19,CCOC(=O)C1=C(C)Nc2nnnn2C1c1ccc(OC)c(Br)c1 (centres undefined),1
20,Cc1cc2nc(-c3ccco3)cc(C(F)(F)F)n2n1,0

row,SMILES,inhibition [%]
1,Nc1nc(N2CCN(C/C=C/c3ccccc3)CC2)nc2ccccc12,7
2,N#Cc1ccc(CSc2nnc(-c3ccccn3)n2-c2ccccc2)cc1,0
3,Cc1cc(C)n2nc(SCc3nc4ccccc4[nH]3)nc2n1,6
4,CC(=O)c1n[nH]nc1NC(=O)c1ccccc1,0
5,Cc1c(NC(=O)C2(c3ccccc3)CCOCC2)c(=O)n(-c2ccccc2)n1C,3
6,C=CCN1C(=O)C2(C(C#N)=C(N)Oc3n[nH]c(CCC)c32)c2ccccc21 (centres undefined),0
7,CCOC(=O)C1CCN(C(=O)CCCCn2c(=O)[nH]c3ccccc3c2=O)CC1,2
8,CCOc1nc2ccccc2nc1NS(=O)(=O)c1ccccc1,1
9,CC1(C)CC(=O)C2=C(C1)N(Cc1ccco1)C(=O)C2(NC(=O)C1CCCCC1)C(F)(F)F (centres undefined),4
10,O=C(CCCN1C(=O)c2ccccc2C1=O)NCc1cccnc1,3
11,Nn1cc(-c2ccccc2)nc1SCC(=O)N1CCN(S(=O)(=O)c2ccccc2)CC1,0
12,Cc1cccc2cc(CN(CCN3CCCC3)C(=O)NC3CCCCC3)c(=O)[nH]c12,0
13,CCOc1ncccc1C(=O)Nc1ccc2c(C)cc(=O)oc2c1,7
14,Cc1nnc(NC(=O)c2ccccc2F)s1,0
15,Cc1nc2c(o1)CCc1ccccc1C2O (centres undefined),0
16,Cc1ccc(S(=O)(=O)N2CCN(C(=O)CSC3CCCC3)CC2)c(C)c1,0
17,O=C(CCn1c(=S)[nH]c2cc3c(cc2c1=O)OCO3)N1CCN(C2CCCCC2)CC1,0
18,CCOC(=O)CNC(=O)CSc1nc(N)cc(N)n1,1
19,C=CCn1c(COc2ccc(Cl)cc2)nnc1SCC(=O)N1CC(=O)Nc2ccccc21,0
